Some test systems named below: SR leukemia; RPMI-8226 leukemia; OVCAR-8 ovarian; OVCAR-5 ovarian; OVCAR-4 ovarian; SK-OV-3 ovarian; IGROV1 ovarian; OVCAR-3 ovarian; HS 578T breast; NCI/ADR-RES ovarian.
Holding throughout (experiment): NCI-60 one-dose screen, 48 h (100 = growth as untreated, 0 = no growth, -100 = all killed)
Holding throughout (settings): 10 µM unless noted

This is part of a sample that, as a whole, favours compounds with a hit. Of some 83,000 tested, about 20% had one in any assay.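 In brief: 96-well plates, 48 h treatment, single concentration, percent growth endpoint.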 Unmarked numbers belong to inactive results. Activity calls are given as the source filed them. The calls were made as follows: active = growth percent below 10; inactive = the rest.

On to `COc1cccc(/C=C/C(=O)Nc2cc(OC)c3c(c2)OCO3)c1`, for which the growth is 81.5% with SR leukemia; 57.1% in the assay on RPMI-8226 leukemia; 105% in the assay with OVCAR-8 ovarian; 89.1% in the assay on OVCAR-5 ovarian; 96.4% in the assay with OVCAR-4 ovarian; 104% in the assay with SK-OV-3 ovarian. Moreover, the growth with IGROV1 ovarian was 108%; in the assay with OVCAR-3 ovarian it was 110%; in the assay on HS 578T breast it was 98.8%; in the assay with NCI/ADR-RES ovarian, 93.2%.
As to `O=C1NN(C(=O)c2ccc(Cl)cc2)C(c2ccccc2)=N/C1=C\c1ccc(F)cc1`, the growth is 80.2% in the assay with SR leukemia; 60.3% in the assay on RPMI-8226 leukemia; 86.6% with OVCAR-8 ovarian; 88.8% in the assay on OVCAR-5 ovarian; 99.1% in the assay with OVCAR-4 ovarian; 97.4% with SK-OV-3 ovarian. The growth is 87.6% in the assay with IGROV1 ovarian, 98.7% in the assay on OVCAR-3 ovarian, 95.2% with HS 578T breast and 66.7% in the assay on NCI/ADR-RES ovarian.
For the molecule `Cc1ccc(S(=O)(=O)C2=C3C(=C(c4ccccc4)c4ccccc43)CN(S(=O)(=O)c3ccc(C)cc3)C2)cc1`, the growth in the assay on SR leukemia is 3.89% (active); in the assay on RPMI-8226 leukemia it was -21.7% (active); in the assay on OVCAR-8 ovarian, 21.8%; in the assay on OVCAR-5 ovarian, 93.7%; in the assay on OVCAR-4 ovarian, 70.3%; in the assay with SK-OV-3 ovarian it was 92.6%. The growth in the assay with IGROV1 ovarian is 54%; in the assay on OVCAR-3 ovarian it was 56.9%; in the assay on HS 578T breast it was 62.4%; in the assay on NCI/ADR-RES ovarian, 27.8%.
Regarding `Cc1ccc(S(=O)(=O)/C(=C\c2ccc(Cl)cc2)C(=O)c2ccccc2)cc1`, the growth with SR leukemia was 105%; in the assay with RPMI-8226 leukemia, 103%; in the assay on OVCAR-8 ovarian, 107%; in the assay with OVCAR-5 ovarian, 114%; with OVCAR-4 ovarian, 107%; in the assay on SK-OV-3 ovarian, 96.9%. Moreover, the growth with IGROV1 ovarian is 109%; with OVCAR-3 ovarian, 119%; in the assay with HS 578T breast, 119%; in the assay with NCI/ADR-RES ovarian it was 104%.
For `C=C(C)[C@@H]1C[C@@H]2Cc3cc(Cl)ccc3N1O2`, the growth was 90.5% with SR leukemia; 83.2% in the assay on RPMI-8226 leukemia; 108% in the assay on OVCAR-8 ovarian; 83.5% in the assay on OVCAR-5 ovarian; 89.4% in the assay with OVCAR-4 ovarian; 108% with SK-OV-3 ovarian. Besides, the growth is 120% in the assay with IGROV1 ovarian, 116% in the assay with OVCAR-3 ovarian, 95.9% in the assay with HS 578T breast and 100% in the assay on NCI/ADR-RES ovarian.
Consider `COc1ccc(C(=O)NC(=O)Nc2cc3c(cc2F)/C(=C/c2[nH]c(C)c(CCC(=O)O)c2C)C(=O)N3)c(F)c1`, for which the growth with SR leukemia is 26.5%; with RPMI-8226 leukemia, -2.09% (active); in the assay with OVCAR-8 ovarian, 6.72% (active); in the assay on OVCAR-5 ovarian it was 63.1%; with OVCAR-4 ovarian, 80.3%; in the assay on SK-OV-3 ovarian, 60.5%. Moreover, the growth in the assay on IGROV1 ovarian was 37.4%; in the assay with OVCAR-3 ovarian, 36.8%; in the assay on HS 578T breast, 16.3%; in the assay on NCI/ADR-RES ovarian, 83.9%.
For the molecule `COc1ccc(-c2nc(-c3nc4cc(C)c(C)cc4[nH]3)cc3c2[nH]c2ccccc23)cc1`, the growth with SR leukemia was -43.7% (active); with RPMI-8226 leukemia it was -26.3% (active); in the assay on OVCAR-8 ovarian it was 36.9%; with OVCAR-5 ovarian it was 77.6%; in the assay with OVCAR-4 ovarian it was 60.6%; with SK-OV-3 ovarian, 109%. Moreover, the growth was 66.9% in the assay with IGROV1 ovarian, -4% (active) with OVCAR-3 ovarian, 56.9% with HS 578T breast and 41.7% in the assay on NCI/ADR-RES ovarian.
In the case of `OCCCCCCNc1ncnc2cc(Cl)ccc12`, the growth with SR leukemia is 64.8%; with RPMI-8226 leukemia it was 83.6%; with OVCAR-8 ovarian it was 94.1%; in the assay with OVCAR-5 ovarian, 119%; in the assay on OVCAR-4 ovarian it was 76.2%; in the assay with SK-OV-3 ovarian, 81.3%. Further, the growth in the assay on IGROV1 ovarian was 112%; with OVCAR-3 ovarian, 92.4%; in the assay on HS 578T breast it was 105%; with NCI/ADR-RES ovarian it was 95.7%.
`COc1ccc(C2CC(c3ccc(OC)cc3OC)=NN2c2ccc(S(N)(=O)=O)cc2)cc1` (stereo not given): the growth was 70.2% in the assay on SR leukemia; 2.07% (active) in the assay on RPMI-8226 leukemia; 77% with OVCAR-8 ovarian; 99.4% in the assay on OVCAR-5 ovarian; 80.2% in the assay on OVCAR-4 ovarian; 105% with SK-OV-3 ovarian. Besides, the growth in the assay with IGROV1 ovarian is 82.5%; in the assay on OVCAR-3 ovarian, 119%; in the assay with HS 578T breast, 103%; in the assay on NCI/ADR-RES ovarian, 89.4%.
As to `O=[N+]([O-])c1ccc(OCCCOc2ccccc2)cc1`, the growth was 92.3% in the assay with SR leukemia; 97.7% in the assay on RPMI-8226 leukemia; 105% in the assay on OVCAR-8 ovarian; 107% in the assay with OVCAR-5 ovarian; 100% in the assay with OVCAR-4 ovarian; 105% in the assay with SK-OV-3 ovarian. Also, the growth with IGROV1 ovarian was 94.5%; in the assay on OVCAR-3 ovarian it was 99.3%; with HS 578T breast it was 108%; with NCI/ADR-RES ovarian, 99.8%.
As for `C=C[C@@H]1C[C@@H]2Cc3c(C)cc(C)cc3N1O2`, the growth is 6.7% (active) with SR leukemia; 74.7% in the assay with RPMI-8226 leukemia; 98% in the assay on OVCAR-8 ovarian; 86.5% in the assay with OVCAR-5 ovarian; 83.6% in the assay with OVCAR-4 ovarian; 105% in the assay on SK-OV-3 ovarian. For the same molecule, the growth is 106% with IGROV1 ovarian, 103% with OVCAR-3 ovarian, 92.1% in the assay with HS 578T breast and 102% with NCI/ADR-RES ovarian.

The values above are taken from PubChem BioAssay (NCI).
